In PubChem BioAssay AID651610 (Broad Institute, 2012):
In all, about 360,000 compounds went through this assay and about 3,900 (1.1%) were called active. This is one part of a sample in which actives are shown more often than they occur. Values without a mark were called inactive.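 How the source made its calls: active means mean replicate inhibition score of at least 50 and every replicate individually at or above 50; inconclusive means only one of the two criteria met; inactive means mean below 50 and not all replicates reaching 50.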

Assay: blockers of JRFL envelope-mediated fusion – HeLa-JRFL effector, CEM21 target cells, luciferase, primary screen (AID 651610);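 further: 0% = plate neutral controls and 100% = maraviroc near 300 nM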
Details: HeLa-JRFL Env/CEM21 cell fusion, hits give high values; at 16.7 µM unless noted

Compared with `COc1ccc(C#Cc2cnc3c(c2)C(=O)N([C@H](C)CO)C[C@@H](C)[C@@H](CN(C)C(=O)CN(C)C)O3)cc1`, `CCCNC(=O)N(C)C[C@H]1Oc2ncc(C#Cc3ccncc3)cc2C(=O)N([C@@H](C)CO)C[C@@H]1C` is higher in inhibition: -3.11% for the first, 0.597% for the second.

Going from `COc1ccc(-c2cnc3c(c2)C(=O)N([C@@H](C)CO)C[C@H](C)[C@H](CN(C)C(=O)Cc2cccnc2)O3)cc1` to `C[C@H]1CN([C@@H](C)CO)C(=O)c2cc(Br)cnc2O[C@@H]1CN(C)S(=O)(=O)c1ccc(F)cc1`, the inhibition rises from -3.34% to 48%.

First: CO[C@@H]1CN(C)C(=O)c2cc(NC(=O)C3CCOCC3)ccc2OC[C@H](C)N(C)C[C@H]1C
Second: COCC(=O)N1C[C@@H](C)[C@H](OC)CN(C)C(=O)c2cc(NC(=O)c3cc(C)on3)ccc2OC[C@@H]1C
The inhibition of the first is higher: 0.584% for the first, -4.38% for the second.

Going from `C[C@@H]1CCCCO[C@H](CN(C)C)[C@H](C)CN([C@@H](C)CO)C(=O)c2cc(NS(=O)(=O)c3ccccc3)ccc2O1` to `COc1ccc(S(=O)(=O)N(C)C[C@@H]2OCCCC[C@H](C)Oc3ccc(NC(=O)NC(C)C)cc3C(=O)N([C@@H](C)CO)C[C@@H]2C)cc1`, the inhibition falls from 19.2% to 8.34%.

Going from `CCNC(=O)Nc1ccc2c(c1)C(=O)N(C)[C@H]1CC[C@@H](CC(=O)N[C@@H](C)c3ccccc3)O[C@H]1CO2` to `CO[C@H]1CN(C)C(=O)c2cc(NC(=O)NC(C)C)ccc2OC[C@@H](C)NC[C@@H]1C`, the inhibition falls from 0.456% to -14%.

Compared with `C[C@@H]1CN([C@H](C)CO)C(=O)Cc2cc(NC(=O)Cn3cnnn3)ccc2O[C@H]1CN(C)Cc1ccc(C(F)(F)F)cc1`, `C[C@@H]1CN([C@H](C)CO)C(=O)c2cccc(NS(=O)(=O)c3cn(C)cn3)c2O[C@H]1CN(C)Cc1ccc(C(=O)O)cc1` is higher in inhibition: 3.54% for the first, 16.1% for the second.

Going from `O=C(N[C@H]1CC[C@@H](CCNC(=O)C2CCC2)O[C@@H]1CO)c1ccncc1` to `Cc1noc(C)c1NC(=O)N[C@@H]1CC[C@H](CCNC(=O)C2CCC2)O[C@@H]1CO`, the inhibition falls from 7.35% to 5.86%.

Going from `C[C@@H]1CN([C@@H](C)CO)C(=O)c2cc(NC(=O)C3CCCCC3)ccc2O[C@@H](C)CCCCO[C@H]1CN(C)C(=O)CCC(F)(F)F` to `COc1ccc(NC(=O)Nc2ccc3c(c2)C(=O)N([C@H](C)CO)C[C@@H](C)[C@@H](CN(C)C(=O)NC(C)C)OCCCC[C@H](C)O3)cc1`, the inhibition falls from 7.33% to -15.9%.

Going from `Cc1noc(C)c1C(=O)N(C)C[C@H]1OCc2ccccc2-c2c(n(C)c3ccccc23)C(=O)N([C@@H](C)CO)C[C@H]1C` to `C[C@@H]1CN([C@H](C)CO)C(=O)c2c(c3ccccc3n2C)-c2ccccc2CO[C@H]1CN(C)C(=O)c1ccncc1`, the inhibition rises from -3.54% to 1.26%.

First: C[C@@H]1CN([C@H](C)CO)C(=O)c2c(c3ccccc3n2C)-c2ccccc2CO[C@H]1CN(C)S(=O)(=O)c1ccccc1F
Second: C[C@@H]1CN([C@@H](C)CO)C(=O)c2c(c3ccccc3n2C)-c2ccccc2CO[C@@H]1CN(C)S(=O)(=O)CC(F)(F)F
The inhibition of the first is higher: 6.3% for the first, -10.3% for the second.

First: C/C=C/c1ccc2c(c1)O[C@H](CN(C)C(=O)c1ccc3c(c1)OCO3)[C@@H](C)CN([C@H](C)CO)S2(=O)=O
Second: C[C@@H]1CN([C@@H](C)CO)S(=O)(=O)c2ccc(C#Cc3ccc(F)cc3)cc2O[C@H]1CN(C)C(=O)NC1CCCC1
The inhibition of the first is lower: -3.13% for the first, -2.36% for the second.

Compared with `C[C@H](CO)N1C[C@H](C)[C@@H](CN(C)C(=O)Nc2ccc(F)cc2)OCCCC[C@H](C)Oc2ccc(NC(=O)c3ccncc3)cc2C1=O`, `C[C@H]1CN([C@@H](C)CO)C(=O)c2ccccc2-c2ccccc2CO[C@@H]1CN(C)S(=O)(=O)c1ccc(C(F)(F)F)cc1` is higher in inhibition: -27.7% for the first, 22.4% for the second.

First: COc1ccc([Si](C)(C)[C@@H]2[C@@H](CCO)O[C@]3(C(=O)N(Cc4cccc(N5CCCCC5=O)c4)c4ccccc43)[C@H]2C)cc1
Second: COc1ccc([Si](C)(C)[C@@H]2[C@@H](CCO)O[C@]3(C(=O)N(Cc4ccccc4)c4ccc(N5CCC5=O)cc43)[C@H]2C)cc1
The inhibition of the first is lower: -10.1% for the first, 15.1% for the second.

Compared with `C[C@@H]1CN([C@H](C)CO)C(=O)c2ccccc2-c2ccccc2CO[C@H]1CN(C)S(=O)(=O)c1ccsc1`, `C[C@H](CO)N1C[C@H](C)[C@@H](CN(C)S(=O)(=O)c2cccs2)OCc2ccccc2-c2ccccc2C1=O` is lower in inhibition: 15.4% for the first, 3.13% for the second.

Compared with `Cc1noc(C)c1S(=O)(=O)N(C)C[C@@H]1OCc2ccccc2-c2ccccc2C(=O)N([C@@H](C)CO)C[C@H]1C`, `COc1ccc(CN(C)C[C@H]2Oc3c(NS(=O)(=O)c4ccccc4)cccc3C(=O)N([C@@H](C)CO)C[C@H]2C)cc1` is lower in inhibition: 28.5% for the first, 12% for the second.

Compared with `Cc1ccc(F)cc1S(=O)(=O)N[C@@H]1CCN(Cc2ccc(-c3ccccc3)cc2)C1`, `O=C(N[C@H]1CC[C@@H](CCNS(=O)(=O)c2cccc(Cl)c2)O[C@@H]1CO)c1ccccc1` is higher in inhibition: -7.12% for the first, 12.1% for the second.

Compound `O=C(Cc1ccccn1)NCC[C@H]1CC[C@@H](NS(=O)(=O)c2ccc(F)cc2)[C@H](CO)O1` has an inhibition of -7.4%.

Going from `Cc1ccc(NS(=O)(=O)c2ccc(C(C)(C)C)cc2)cn1` to `Cc1cc(C)cc(OCC(=O)Nc2ccc(S(=O)(=O)Nc3ccccn3)cc2)c1`, the inhibition rises from 3.22% [at 12.3 µM] to 19.9% [at 12.3 µM].

Compared with `O=C(c1ccccc1)N1CCC(CC2CC(c3ccc(Cl)cc3)=NO2)(C(=O)NCC2CCCCC2)CC1` (stereo not given), `CCCCCCCNC(=O)C1(CC2CC(c3cccc(Br)c3)=NO2)CCN(C(=O)c2cc(OCC)c(OCC)c(OCC)c2)CC1` (stereo not given) is higher in inhibition: -114% [at 12.3 µM] for the first, 28.1% [at 12.3 µM] for the second.

Going from `Cc1ccc(C(=O)N/C(=C\c2cccs2)C(=O)NCCc2ccccn2)cc1C` to `COc1ccc(NCCc2ccccn2)cc1`, the inhibition falls from -3.78% [at 12.3 µM] to -6.27% [at 12.3 µM].

Going from `COc1ccccc1CNC(=O)CCCN1C(=O)NC2(CCCC2)C1=O` to `COc1ccccc1CNC(=O)C1CCN(S(C)(=O)=O)CC1`, the inhibition falls from 2.68% [at 12.3 µM] to -69% [at 12.3 µM].

First: CC(=O)N1C[C@@H](CO)[C@@H](N(C)C(=O)C(C)(C)C)C[C@H]1c1ccccc1Br
Second: CCCCNC(=O)C[C@@H]1C[C@@]2(C(=O)OC)CC(C)(C)CC=C2N(Cc2ccco2)C1=O
The inhibition of the first is lower: -6.57% [at 12.3 µM] for the first, 5.33% [at 12.3 µM] for the second.

First: CCOC1=C2[C@@H](CN(S(=O)(=O)c3ccc(C)cc3)[C@H]2c2ccccc2F)[C@H]2C(=O)N(Cc3ccccc3)C(=O)[C@H]2C1
Second: Cc1cccc([C@@H]2[C@@H]3C(=O)N(Cc4ccccc4)C(=O)[C@@H]3[C@]3(Cc4ccc(Cl)cc4)C(=O)N(c4cccc(Cl)c4)C(=O)N23)c1
The inhibition of the first is higher: 12.3% [at 12.3 µM] for the first, -14.5% [at 12.3 µM] for the second.

First: O=C1[C@H]2[C@@H](c3ccc(Cl)cc3)N3C(=O)N(c4cccc(F)c4)C(=O)[C@@]3(Cc3ccccc3)[C@H]2C(=O)N1C1CCCCC1
Second: CCOC(=O)[C@]12CCC=C1N(Cc1ccco1)C(=O)[C@H](CC(=O)NCc1cccc(C(F)(F)F)c1)C2
The inhibition of the first is lower: 1.92% [at 12.3 µM] for the first, 18.4% [at 12.3 µM] for the second.

In the case of `Cc1ccc(S(=O)(=O)Nc2ccc3ncccc3c2)cc1`, the inhibition is reported as 60.8% [at 12.3 µM] (active).
With `COc1ccc(CNC(=O)C2(CC3CC(c4ccccc4)=NO3)CCN(C(=O)c3cccc(O)c3)CC2)cc1` (stereo not given) the inhibition was 65.8% [at 12.3 µM] (active).
In the case of `COc1cncc(-c2cnc3sc(NCCc4ccccn4)nn23)c1`, the inhibition is reported as 61.5% [at 12.3 µM] (active).
In the case of `COC(=O)C1(C(=O)OC)C[C@H](c2ccccc2)N(Cc2ccccc2OC)[C@@H]1c1ccccc1`, the inhibition is reported as 84.1% [at 12.3 µM] (active).
For `C[C@H](CO)N1C[C@H](C)[C@@H](CN(C)S(=O)(=O)c2cccc(F)c2)OCc2ccccc2-c2c(n(C)c3ccccc23)C1=O`, the inhibition was 56% (active).
For `C[C@H](CO)N1C[C@H](C)[C@H](CN(C)C(=O)c2ccncc2)OCc2ccccc2-c2c(n(C)c3ccccc23)C1=O`, the inhibition was 59.8% (active).
For `COc1ccc([Si](C)(C)[C@H]2[C@H](CCO)O[C@@]3(C(=O)N(Cc4cccc(N5CCOC5=O)c4)c4ccccc43)[C@@H]2C)cc1`, the inhibition was 61.7% (active).
For `C[C@H]1CN([C@@H](C)CO)C(=O)c2ccccc2-c2ccccc2CO[C@H]1CN(C)S(=O)(=O)c1ccccc1C#N`, the inhibition was 66.4% (active).
With `C[C@H]1CN([C@@H](C)CO)C(=O)c2ccccc2-c2ccccc2CO[C@H]1CN(C)S(=O)(=O)c1cccc(C#N)c1` the inhibition was 56.8% (active).
With `Cc1ccc(S(=O)(=O)N2C[C@@H]3CCCC[C@@H]3[C@@H](C)[C@H]2c2cn(Cc3ccccc3)c3ccc(F)cc23)cc1` the inhibition was 77% [at 12.3 µM] (active).
In the case of `O=C1[C@H]2[C@@H](c3ccc(F)cc3)N3C(=O)N(c4ccc(C(F)(F)F)cc4)C(=O)[C@@]3(Cc3ccccc3)[C@H]2C(=O)N1C1CCCCC1`, the inhibition is reported as 79% [at 12.3 µM] (active).
In the case of `Cc1cccc(N2C(=O)N3[C@H](c4ccc(F)cc4)[C@@H]4C(=O)N(C5CCCCC5)C(=O)[C@@H]4[C@]3(Cc3ccccc3)C2=O)c1`, the inhibition is reported as 55.1% [at 12.3 µM] (active).
In the case of `COC(=O)[C@@]12C[C@@H](CC(=O)NCc3cccc(C(F)(F)F)c3)C(=O)N(Cc3ccco3)C1=CCC(C)(C)C2`, the inhibition is reported as 74.9% [at 12.3 µM] (active).
